Source: the supplement of paper PMC10338343
± gives the standard deviation.

These sequences were tested on MILI (PIWIL2) piRISC loaded with piRNA #1 (26 nt) (assay: pre-steady-state target cleavage rate (min^-1); guide: piRNA #1 5'p-UGAGGUAGUAGGUUGUAUAGUAUCCA; higher = faster piRNA-guided slicing of the target). Settings: auxiliary factor: 500 nM mouse GTSF1.
In short: (§1)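 The method was Cleave-'n-Seq, in which uncleaved targets from a transcribed, DNA-blocked target RNA library were sequenced after exposure to active affinity-purified piRISC carrying one synthetic guide, with or without GTSF1 partner protein. Reactions contained 0.1 nM library, 1 nM piRISC and, where present, 500 nM GTSF1 in HEPES–potassium acetate buffer at 33 °C for 0–8 or 0–960 min. Reads were normalised to depth and to weakly complementary targets, three trials were pooled, and k3 was capped at 0.0001 min^-1. The pre-steady-state cleavage rate came from a burst-and-steady-state fit.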

Row | Sequence | pre-steady-state target cleavage rate
1 | GGAGAGGAUACUUUACAACCUACUACCACA | 0.152 ± 0.015
2 | GGAGACGAUACAAUACAACCUACUACCUGA | 0.116 ± 0.015
3 | GGAGACGAUACUGUACAACCUACUACCUCA | 0.169 ± 0.018
4 | GGAGUGGAUACUAUACAUGGAUGAUGGAGA [g14:g26:cont:t1A] | < 0.0001
5 | GGAGUGGAUAUCUAUACAACCUACUACCUCA | 0.0708 ± 0.0091

The sequences below were run on EfPiwi piRISC loaded with piRNA #1 (26 nt) (assay: pre-steady-state target cleavage rate (min^-1); auxiliary factor: 500 nM Ephydatia muelleri Gtsf1; guide: piRNA #1 5'p-UGAGGUAGUAGGUUGUAUAGUAUCCA; MIWI and MILI are mouse PIWI proteins and EfPiwi is from a freshwater sponge; tags in brackets are library labels; higher = faster piRNA-guided slicing of the target). Settings: not given.
In short: as §1

Row | Sequence | pre-steady-state target cleavage rate
6 | GGAGAGGAUACUAUACAAGCCUACUACCUCA | 0.00835 ± 0.005
7 | GGAGAGGAUACUUUACAACCUACUACCACA | 0.0019 ± 0.0011
8 | GGAGACCUAUGAAUACAACCUACUACCUCG [g2:g18:cont:t1G] | 0.00485 ± 0.004
9 | GGAGACGAUACAAUACAACCUACUACCUGA | 0.0025 ± 0.0015
10 | GGAGUGGAUACUAUACAACCUUCUAGCUCA | 0.00376 ± 0.0018
11 | GGAGACGAUACUAUACUAACCUACUACCUCA | 0.00448 ± 0.0044
12 | GGAGACCUACCUAUACAACCUACUACCUCA | 0.0239 ± 0.012
13 | GGAGACCUAACUAUACAACCCACUACCUCA | 0.00404 ± 0.0036
14 | GGAGACCAUACUAUACAACCUACUAGGUCA | 0.00366 ± 0.0023
15 | GGAGAGGAUACUAUACAACCUCCUACCUCA | 0.0065 ± 0.0026
16 | GGAGACCUUACUAUACAACCUAGUACGUCA | 0.00357 ± 0.0023
17 | GGAGAGGAUACUAUACAACCUUGAACCUCA | 0.00408 ± 0.004
18 | GGAGAGGAUACUAUACAACGUACUAGCUCA | 0.0029 ± 0.0015
19 | GGAGUGCUUACUAUACAACCUACUACCUCA | 0.0694 ± 0.025
20 | GGAGUGGAUACUAUACAACCUUGAACCUCA | 0.00462 ± 0.0029
21 | GGAGACGAUACUGUACAACCUACUACCUCA | 0.0777 ± 0.025
22 | GGAGACCUUUCUAUACAACCUACUACCUCA | 0.11 ± 0.036
23 | GGAGACGAUACUAUUCAUCCUACUACCUCA | 0.00763 ± 0.0036
